Source: PubChem BioAssay (Tox21)
Activity calls are given as the source filed them. The call rests on the fitted dose curve; in most records, active means well fitted curve in the direction sought with a large enough effect in the repeat runs; inconclusive means weak or mixed curves; inactive means flat fitted curve, though single readings scatter.

test: qHTS assay to test for compound auto fluorescence at 535 nm (green) in HepG2 cells (AID 720675); conditions: green autofluorescence 485/535 nm, 1 h; series mostly up to 91.3 µM
Source text: National Center for Advancing Translational Sciences [NCATS]
NIH Chemical Genomics Center [NCGC]
U.S. Environmental Protection Agency [EPA]
National Institutes of Environmental Health Sciences [NIEHS]
National Toxicology Program [NTP]
U.S. Food and Drug Administration [FDA]
Compound auto fluorescence often interferes with screening of the compound library against various biological targets and signaling pathways. Some of these compounds may have fluorophoric properties. Such properties may interfere with the assay outputs resulting in false positives and/or negatives. To decrease such complications and ensure the compound activities are relevant in terms of biological response, the Tox21 10K compound library was screened for auto fluorescence.
From the fluorophores used as reporter signals in our screening assays, the auto fluorescence equivalencies of compounds against three fluorophores have been evaluated: Triamterene, Fluorescein and Rose Bengal sodium for blue, green and red fluorescence, respectively. The fluorescence intensities were measured using Excitation/Emission wavelengths at 405/460nm, 485/535nm and 540/590nm for blue, green and red labels, respectively. This assay includes the green fluorescence data.
Tox21 Assay Protocol Summary:
2,000 HepG2 cells in 5 uL of culture medium (MEM containing 10% FBS) per well were dispensed into black wall/clear bottom 1536-well plates using a Multidrop Combi Dispenser (ThermoFisher Scientific, Waltham, MA). The assay plates were incubated overnight at 37 C to allow cell attachment to the well bottom, followed by the transfer of 23 nL compound or DMSO vehicle by a pintool work station (Kalypsys , San Diego, CA). After the assay plates were incubated for 1 hr at 37 C and 5% CO2, fluorescence intensities in the assay plates were measured by an Envision (PerkinElmer, Shelton, CT) plate reader using three labels for measuring blue, green and red fluorescence at […] 460, 535 and 590 nm respectively.
On the % scale 0 is the no-effect control and ±100 the full control effect.

| SMILES | outcome | fluorescence, % of fluorescein control |
| --- | --- | --- |
| CCCCCCCCCCCCN(C)C | inactive | – |
| O=S(=O)(c1ccccc1)c1ccccc1 | inactive | – |
| CCC(C)(C)O | inactive | – |
| CN1CC[C@]23c4c5ccc(O)c4O[C@H]2[C@@H](O)C=C[C@H]3[C@H]1C5 | inactive | – |
| Nc1ccc2c(c1)Cc1ccccc1-2 | inactive | – |
| CCC1CCC(=O)O1 (stereo not given) | inactive | – |
| C=CC(=O)NC(C)(C)CC(C)=O | inactive | – |
| CCCCOC(=O)CCC(=O)OCCCC | inactive | – |
| CC(C)(C)OOC(C)(C)CCC(C)(C)OOC(C)(C)C | inactive | – |
| CCOC(=O)C1OC1(C)c1ccccc1 (stereo not given) | inactive | – |
| O=C(O)COc1cc(Cl)c(Cl)cc1Cl | inactive | – |
| C=CCc1ccccc1O | inactive | – |
| CCCN(CCC)c1c([N+](=O)[O-])cc(C(C)C)cc1[N+](=O)[O-] | inactive | – |
| CC(C)CCON=O | inactive | – |
| CCCC[N+]1(C)[C@@H]2CC(OC(=O)[C@H](CO)c3ccccc3)C[C@H]1[C@@H]1O[C@@H]12 (stereo not given in full) | inactive | – |
| O=C1NC(=O)C(=O)C(=O)N1 | inactive | – |
| COCc1cnc(C2=NC(C)(C(C)C)C(=O)N2)c(C(=O)O)c1 (stereo not given) | inactive | – |
| O=[N+]([O-])/C=C/c1ccccc1 | inactive | – |
| C[N+]1(CCF)[C@@H]2CC[C@H]1CC(OC(=O)C(O)(c1ccccc1)c1ccccc1)C2 (stereo not given in full) | inactive | – |
| O=C(N[C@H]1CN2CCC1CC2)c1ccc2c(c1)OCCO2 | inactive | – |

| SMILES | outcome | fluorescence, % of fluorescein control |
| --- | --- | --- |
| C[Si](Cn1cncn1)(c1ccc(F)cc1)c1ccc(F)cc1 | inactive | – |
| O=P(OCC(Br)CBr)(OCC(Br)CBr)OCC(Br)CBr (stereo not given) | inactive | – |
| O=C(O)C(F)(F)C(F)(F)C(F)(F)C(F)(F)C(F)(F)C(F)(F)C(F)(F)C(F)(F)F | inactive | – |
| C[C@@H]1C[C@@H]([C@H](O)CC2CC(=O)NC(=O)C2)C(=O)[C@@H](C)C1 | inactive | – |
| CCOP(=O)(O)C(N)=O | inactive | – |
| Nc1cc(Cl)cc(C(=O)O)c1Cl | inactive | – |
| CC(C)(C)NCC(O)c1cc(Cl)c(N)c(C(F)(F)F)c1 (stereo not given) | inactive | – |
| CCCCC(CC)COC(=O)c1c(Br)c(Br)c(Br)c(Br)c1C(=O)OCC(CC)CCCC (stereo not given) | inactive | – |
| COc1cc(C[C@@H](C)N)c(OC)cc1Br | inactive | – |
| Cc1nc(N(C)C)nc(OC(=O)N(C)C)c1C | inactive | – |
| O=C=NC1CCCCC1 | inactive | – |
| C[N+](C)(C)CCOC(=O)C(O)(c1ccccc1)c1ccccc1 | inactive | – |
| C[C@]12C=CC3=C4CCC(=O)C=C4CC[C@H]3[C@@H]1CC[C@@H]2O | inactive | – |
| CCCCNC(=O)OCC#CI | inactive | – |
| COP(=O)(OC)OC(Br)C(Cl)(Cl)Br (stereo not given) | inactive | – |
| COC1=CC(=O)O[C@@H](/C=C/c2ccc3c(c2)OCO3)C1 | inactive | – |
| CN(C)C(=O)Nc1cccc(OC(=O)NC(C)(C)C)c1 | inactive | – |
| N#CC(C#N)=C(C#N)C#N | inactive | – |
| CCCBr | inactive | – |
| CCCCCCCCCCCCN=C(N)N | – | -0.0052% [at 3.72 µM] (inactive) |
